Entries with a potency or affinity are not part of this list. Values without a mark were called inactive.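 Rule for the calls, unless noted: active = primary screen activator hit with a dose response curve and TRPC4 channel activation at any tested dose; inactive = no activation, no dose response, or not a primary hit.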
Target: Short transient receptor potential channel 4 (Mus musculus) (UniProt Q9QUQ5)
Test: calcium entry via TRPC4 opening agents – cell-based, HEK293 TRPC4/mu-opioid, Fluo-4 calcium, dose response (AID 434937);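 note: HEK293 cells coexpressing mouse TRPC4 with mu-opioid receptor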
Settings: HEK293 TRPC4 cells, Fluo-4 calcium fluorescence ratio; series mostly up to 20 µM; activation ratio: at the top concentration

Chain of Short transient receptor potential channel 4 (Mus musculus) (Q9QUQ5 whole entry, looked up): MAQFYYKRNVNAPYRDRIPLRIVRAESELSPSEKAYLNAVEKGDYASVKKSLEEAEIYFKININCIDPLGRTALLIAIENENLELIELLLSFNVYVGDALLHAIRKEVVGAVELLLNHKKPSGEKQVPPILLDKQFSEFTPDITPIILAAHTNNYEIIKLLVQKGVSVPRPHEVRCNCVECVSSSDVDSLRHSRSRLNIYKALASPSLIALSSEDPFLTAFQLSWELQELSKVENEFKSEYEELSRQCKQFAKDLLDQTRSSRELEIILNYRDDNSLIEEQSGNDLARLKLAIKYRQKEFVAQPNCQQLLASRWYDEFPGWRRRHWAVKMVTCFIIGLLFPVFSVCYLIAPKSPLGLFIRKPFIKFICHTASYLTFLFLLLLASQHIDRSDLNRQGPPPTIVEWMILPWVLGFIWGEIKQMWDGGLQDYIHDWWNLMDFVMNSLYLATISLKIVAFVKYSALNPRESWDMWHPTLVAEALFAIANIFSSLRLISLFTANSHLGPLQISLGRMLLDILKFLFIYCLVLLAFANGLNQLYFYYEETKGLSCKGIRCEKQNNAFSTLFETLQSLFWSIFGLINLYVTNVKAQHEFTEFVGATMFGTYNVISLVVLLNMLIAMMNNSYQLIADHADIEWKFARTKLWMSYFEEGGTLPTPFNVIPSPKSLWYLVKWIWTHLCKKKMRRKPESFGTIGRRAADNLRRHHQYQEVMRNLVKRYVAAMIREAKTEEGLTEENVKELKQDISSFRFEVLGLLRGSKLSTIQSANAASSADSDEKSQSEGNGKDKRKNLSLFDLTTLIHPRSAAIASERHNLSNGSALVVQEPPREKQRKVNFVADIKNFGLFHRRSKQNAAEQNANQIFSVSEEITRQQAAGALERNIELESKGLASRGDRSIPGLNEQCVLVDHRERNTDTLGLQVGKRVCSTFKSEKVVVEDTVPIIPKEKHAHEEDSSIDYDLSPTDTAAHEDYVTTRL

Structure (SMILES) | activation ratio
Cc1ccsc1C(=O)C1CCCN(Cc2ccccc2O)C1 (stereo not drawn) | -1.17
COc1ccc(C[C@@H]2c3cc(O)c(OC)cc3CCN2C)cc1O | 1.35
CCC1=Nc2cc(C(=O)N3CCC4(CC3)OCCO4)ccc2Sc2ccc(C)cc21 | 10.8
Cc1ccc(CN2C3CCCC2CC(NC(=S)NCc2ccccc2)C3)cc1 (stereo not drawn) | 19.5
COc1ccc(Br)cc1CN1CCN(C(=O)Cc2ccccc2)CC1 | -0.41
CC(C)CN(CC(C)C)c1ccc(C=C2C(=O)NC(=S)NC2=O)cc1[N+](=O)[O-] | -2.3
CCOC(=O)C1(CCc2ccccc2)CCN(Cc2cccc3c2OCO3)CC1 | 28.6
COc1ccc(CN2CCCC(C(=O)c3sccc3C)C2)cc1O (stereo not drawn) | 1.75
CCN1CCN(Cc2cc(Br)ccc2O)CC1 | 10.9
CCN(CC)c1ccc([N+](=O)[O-])c2cccnc12 | -1.86
CN(CCOc1ccc(C=C2C(=O)NC(=O)NC2=O)cc1)c1ccccn1 | 21.7
CCN(CC)CC(=O)Nc1ccc(Cl)cc1C(=O)c1ccccc1 | -0.73
COc1cccc(O)c1CN1CCCC(C(=O)c2sccc2C)C1 (stereo not drawn) | -0.28
CCC1=Nc2cc(C(=O)N3CCC4(CC3)OCCO4)ccc2Sc2ccc(Br)cc21 | 22.3
COc1ccc2[nH]cc(CCN(C)C)c2c1 | 15.3
CC(=O)OC1(c2ccccc2)CCN(C2CCCCC2)CC1C (stereo not drawn) | 26
CCOC(=O)C1(c2ccccc2)CCN(CC(=O)Nc2ccc(C)cc2)CC1 | 10.8
COc1ccc(O)c(CN2CCCC(C(=O)c3sccc3C)C2)c1 (stereo not drawn) | -1.23
Clc1ccc(OCC#CCN2CCCC2)cc1 | 54.5

Structure (SMILES) | activation ratio
O=C(c1cccc(C(F)(F)F)c1)C1CCCN(Cc2ccccc2O)C1 (stereo not drawn) | 1.12
CCOC(=O)C1(CCc2ccccc2)CCN(Cc2ccco2)CC1 | 15.9
Nc1ccccc1-[n+]1c(-c2ccccc2)cc(-c2ccccc2)cc1-c1ccccc1 | 22.3
CCc1nccc2c1[nH]c1ccccc12 | 2.18
CCOC(=O)C(O)(c1ccc(NC(=S)NC(=O)c2ccc(Cl)cc2Cl)c(C)c1)C(F)(F)F (stereo not drawn) | 16.9
COc1ccc(OC)c(N2Cc3ccccc3C2=N)c1 | 1.02
CCOc1c(Cl)cc(CNC(C)C(O)c2ccccc2)cc1OC (stereo not drawn) | 4.63
Cc1cccc(N2CCc3c2nc2ccccc2c3N)c1 | 0.89
COc1ccc(C)cc1NC1=NC(C)(C)CS1 | 2.13
N=c1n(CCO)c2ccccc2n1Cc1ccccc1 | 1.71
CCc1ccc(OCCCN=C(C)c2c(O)n(C)c(=O)n(C)c2=O)cc1 | -0.38
O=C(CN1CCCC1)Nc1ccc(Cl)cc1C(=O)c1ccccc1 | -1.34
O=C(c1ccc(Cl)cc1)C1CCCN(C2CCSCC2)C1 (stereo not drawn) | 2.77
Cc1ccc(C2CN(C)CC2C(=O)c2ccc(F)cc2)cc1 (stereo not drawn) | 2.45
O=C(Cc1ccccc1)N1CCN(Cc2cccc(Br)c2)CC1 | -1.61
Cc1cccc(N=Cc2c(O)n(-c3ccccc3C)c(=O)[nH]c2=O)c1 | 2.43
CC(Cc1ccccc1Sc1ccccc1O)N(C)C (stereo not drawn) | 20
COc1ccc(OC)c(CN2CCCC(C(=O)c3sccc3C)C2)c1 (stereo not drawn) | 2.45
CCCCc1ncc(CN2CCCC(C(=O)c3ccc(SC)cc3)C2)[nH]1 (stereo not drawn) | 0.85

Target: Short transient receptor potential channel 4 (Mus musculus) (UniProt Q9QUQ5)
Test: potentiation of DAMGO-evoked TRPC4 calcium signal – cell-based, HEK293 TRPC4/mu-opioid, Fluo-4 calcium, EC20 DAMGO, dose response (AID 434941;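 active = earlier screen potentiator hit that boosts the TRPC4 ion channel at some dose, with a dose response; inactive = no potentiation, no dose response, or not a prior hit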;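 note: calcium entry triggered by an EC20 dose of DAMGO at the co-expressed mu-opioid receptor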)
Settings: HEK293 TRPC4/mu-opioid cells, Fluo-4 calcium fluorescence; series mostly up to 20 µM; potentiation ratio: at the top concentration

Structure (SMILES) | potentiation ratio
Cc1ccsc1C(=O)C1CCCN(Cc2ccccc2O)C1 (stereo not drawn) | 3.59
COc1ccc(C[C@@H]2c3cc(O)c(OC)cc3CCN2C)cc1O | -0.55
CCC1=Nc2cc(C(=O)N3CCC4(CC3)OCCO4)ccc2Sc2ccc(C)cc21 | -16.9
Cc1ccc(CN2C3CCCC2CC(NC(=S)NCc2ccccc2)C3)cc1 (stereo not drawn) | -24.9
COc1ccc(Br)cc1CN1CCN(C(=O)Cc2ccccc2)CC1 | 2.01
CC(C)CN(CC(C)C)c1ccc(C=C2C(=O)NC(=S)NC2=O)cc1[N+](=O)[O-] | -0.96
CCOC(=O)C1(CCc2ccccc2)CCN(Cc2cccc3c2OCO3)CC1 | -20.6
COc1ccc(CN2CCCC(C(=O)c3sccc3C)C2)cc1O (stereo not drawn) | 0.52
CCN(CC)c1ccc([N+](=O)[O-])c2cccnc12 | 1.25
CN(CCOc1ccc(C=C2C(=O)NC(=O)NC2=O)cc1)c1ccccn1 | -5.77
CCN(CC)CC(=O)Nc1ccc(Cl)cc1C(=O)c1ccccc1 | 0.82
COc1cccc(O)c1CN1CCCC(C(=O)c2sccc2C)C1 (stereo not drawn) | 0.94
CCC1=Nc2cc(C(=O)N3CCC4(CC3)OCCO4)ccc2Sc2ccc(Br)cc21 | -14.9
CC(=O)OC1(c2ccccc2)CCN(C2CCCCC2)CC1C (stereo not drawn) | -12.3
CCOC(=O)C1(c2ccccc2)CCN(CC(=O)Nc2ccc(C)cc2)CC1 | -11.8
COc1ccc(O)c(CN2CCCC(C(=O)c3sccc3C)C2)c1 (stereo not drawn) | 1.82
Clc1ccc(OCC#CCN2CCCC2)cc1 | -1.09
O=C(c1cccc(C(F)(F)F)c1)C1CCCN(Cc2ccccc2O)C1 (stereo not drawn) | -2.95

Structure (SMILES) | potentiation ratio
CCOC(=O)C1(CCc2ccccc2)CCN(Cc2ccco2)CC1 | -6.2
Nc1ccccc1-[n+]1c(-c2ccccc2)cc(-c2ccccc2)cc1-c1ccccc1 | -6.69
CCc1nccc2c1[nH]c1ccccc12 | -0.37
COc1ccc(OC)c(N2Cc3ccccc3C2=N)c1 | -0.07
CCOc1c(Cl)cc(CNC(C)C(O)c2ccccc2)cc1OC (stereo not drawn) | 0.14
Cc1cccc(N2CCc3c2nc2ccccc2c3N)c1 | -1.05
COc1ccc(C)cc1NC1=NC(C)(C)CS1 | 0.61
N=c1n(CCO)c2ccccc2n1Cc1ccccc1 | -0.07
CCc1ccc(OCCCN=C(C)c2c(O)n(C)c(=O)n(C)c2=O)cc1 | 14.1
O=C(CN1CCCC1)Nc1ccc(Cl)cc1C(=O)c1ccccc1 | 4.61
O=C(c1ccc(Cl)cc1)C1CCCN(C2CCSCC2)C1 (stereo not drawn) | 0.55
Cc1ccc(C2CN(C)CC2C(=O)c2ccc(F)cc2)cc1 (stereo not drawn) | 1.06
O=C(Cc1ccccc1)N1CCN(Cc2cccc(Br)c2)CC1 | 2.2
Cc1cccc(N=Cc2c(O)n(-c3ccccc3C)c(=O)[nH]c2=O)c1 | 48.9
CC(Cc1ccccc1Sc1ccccc1O)N(C)C (stereo not drawn) | -12.6
COc1ccc(OC)c(CN2CCCC(C(=O)c3sccc3C)C2)c1 (stereo not drawn) | 0.89
CCCCc1ncc(CN2CCCC(C(=O)c3ccc(SC)cc3)C2)[nH]1 (stereo not drawn) | 1.22

Source: PubChem BioAssay
